What was measured:
Assay in all cases: thermal shift delta Tm vs DMSO control; higher = stronger stabilization (binding)
Details in all cases: 12.5 µM; protein concentration 2 µM
LOC_OS04G57630-cb004 = test system: LOC_OS04G57630-cb004
Procedure, shortened: (§1)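 Heating from 25°C to 95°C at 0.05°C/s, fluorescence was recorded for 19.5 μl wells of 2 μM E. coli-expressed, purified rice kinase domain in 100 mM potassium phosphate pH 7.5, 150 mM NaCl, 10% glycerol and 5 × SYPRO Orange with compound in DMSO. Boltzmann fits gave melting temperatures for this differential scanning fluorimetry assay. The shift reported is the mean of three replicates against the DMSO-only protein.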

LOC_OS05G07850-cb002 = test system: LOC_OS05G07850-cb002
Procedure, shortened: as §1

LOC_OS05G16824-cb004 = test system: LOC_OS05G16824-cb004
Procedure, shortened: as §1

LOC_OS05G28520-cb001 = test system: LOC_OS05G28520-cb001
Procedure, shortened: as §1

LOC_OS05G30820-cb001 = test system: LOC_OS05G30820-cb001
Procedure, shortened: as §1

LOC_OS05G43570-cb004 = test system: LOC_OS05G43570-cb004
Procedure, shortened: as §1

LOC_OS06G16330-cb003 = test system: LOC_OS06G16330-cb003
LOC_OS06G16330-cb003, sequence (as listed by the source): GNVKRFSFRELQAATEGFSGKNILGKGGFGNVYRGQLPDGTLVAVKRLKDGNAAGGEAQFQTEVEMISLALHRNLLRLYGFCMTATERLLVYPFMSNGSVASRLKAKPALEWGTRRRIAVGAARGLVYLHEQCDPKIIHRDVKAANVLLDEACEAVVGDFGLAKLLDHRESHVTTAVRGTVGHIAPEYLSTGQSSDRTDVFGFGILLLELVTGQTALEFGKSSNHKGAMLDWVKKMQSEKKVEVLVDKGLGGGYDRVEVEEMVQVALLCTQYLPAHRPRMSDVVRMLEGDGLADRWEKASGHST
Procedure, shortened: as §1

LOC_OS06G22820-cb001 = test system: T1, LOC_OS06G22820-cb001
T1 sequence (whole entry): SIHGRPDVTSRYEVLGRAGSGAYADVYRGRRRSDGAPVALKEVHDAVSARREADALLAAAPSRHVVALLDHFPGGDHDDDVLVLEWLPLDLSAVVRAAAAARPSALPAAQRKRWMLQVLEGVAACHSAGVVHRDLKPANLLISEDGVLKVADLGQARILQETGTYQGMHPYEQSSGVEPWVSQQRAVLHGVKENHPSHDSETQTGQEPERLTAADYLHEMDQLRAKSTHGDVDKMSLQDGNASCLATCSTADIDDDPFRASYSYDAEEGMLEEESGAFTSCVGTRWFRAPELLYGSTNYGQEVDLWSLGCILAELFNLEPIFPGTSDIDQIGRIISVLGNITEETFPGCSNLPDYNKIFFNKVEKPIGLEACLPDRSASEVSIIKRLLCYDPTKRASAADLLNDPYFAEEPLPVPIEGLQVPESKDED
Procedure, shortened: as §1

LOC_OS07G06570-cb004 = test system: LOC_OS07G06570-cb004
Procedure, shortened: as §1

LOC_OS07G07230-cb001 = test system: LOC_OS07G07230-cb001
Procedure, shortened: as §1
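Also: purified Escherichia coli-expressed rice kinase domain construct.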

SMILES | thermal shift delta Tm (LOC_OS04G57630-cb004) [°C] | thermal shift delta Tm (LOC_OS05G07850-cb002) [°C] | thermal shift delta Tm (LOC_OS05G16824-cb004) [°C] | thermal shift delta Tm (LOC_OS05G28520-cb001) [°C] | thermal shift delta Tm (LOC_OS05G30820-cb001) [°C] | thermal shift delta Tm (LOC_OS05G43570-cb004) [°C] | thermal shift delta Tm (LOC_OS06G16330-cb003) [°C] | thermal shift delta Tm (LOC_OS06G22820-cb001) [°C] | thermal shift delta Tm (LOC_OS07G06570-cb004) [°C] | thermal shift delta Tm (LOC_OS07G07230-cb001) [°C]
CC(C)n1ncnc1-c1cn2c(n1)-c1ccc(O[C@@H](C)C(N)=O)cc1OCC2 | -0.03 | -0.96 | -0.54 | 0.38 | 0.25 | 0.23 | -0.02 | 0.43 | 0.88 | 0.22
O=C(NCc1ccccc1)c1csc(Nc2ccncn2)n1 [Thiazovivin] | 0.16 | 2.6 | -1.42 | 0.2 | 0.36 | 1.22 | 0.41 | 0.56 | 0.66 | -0.04
Cc1[nH]c(/C=C2\C(=O)Nc3ccc(S(=O)(=O)Cc4c(Cl)cccc4Cl)cc32)c(C)c1C(=O)N1CCC[C@@H]1CN1CCCC1 | 2.32 | 10.3 | 0 | 0.75 | 0.48 | 0.55 | 6.03 | 0.86 | 0.77 | 0.98
COc1ccc(-c2ccc3ncc4c(c3c2)n(-c2ccc(N3CCNCC3)c(C(F)(F)F)c2)c(=O)n4C)cn1 | 0.96 | 10.2 | 2.52 | 0.28 | 0.54 | 0.36 | 4.63 | 0.38 | 0.59 | 0.06
COc1cc(OC)cc(N(CCNC(C)C)c2ccc3ncc(-c4cnn(C)c4)nc3c2)c1 | 0.11 | 3.45 | -0.05 | 0 | 0.18 | 0.08 | 0.79 | 0.32 | 1.94 | 0.52
Cc1cc(Nc2cc(N3CCN(C)CC3)nc(/C=C/c3ccccc3)n2)n[nH]1 | 3.73 | 11.7 | 11.2 | 7.06 | 1.8 | 0.82 | 5.06 | 0.17 | 1.23 | 0.9
Cc1ccc(C(=O)Nc2cccc(C(F)(F)F)c2)cc1Nc1nc(-c2cccnc2)nc2c1cnn2C | 0.31 | 0.03 | -1.61 | 0.44 | 0.9 | 1.18 | 1.09 | 0.98 | 1.07 | 0.06
Oc1cccc(-c2nc(N3CCOCC3)c3oc4ncccc4c3n2)c1 | -0.25 | 0.47 | 1.57 | 0.51 | 0.49 | 0.69 | 0.07 | 0.82 | 1.15 | 0.33
CCCCCCCCCC(=O)CC(O)S(=O)(=O)O (stereo not given) [Sodium Houttuyfonate] | 0.61 | 0.71 | -0.1 | 0.13 | 0.21 | 0.52 | -8.96 | -0.11 | 0.7 | 0.34
Cc1cc(Nc2ncc(Cl)c(Nc3ccccc3S(=O)(=O)C(C)C)n2)c(OC(C)C)cc1C1CCNCC1 [Ceritinib (LDK378)] | 0.2 | 3.05 | -1.5 | 0.31 | 0.63 | 0.27 | 4.76 | 0.68 | 1.5 | 0.14
COc1ccc(COc2ccc(Cc3cnc(N)nc3N)cc2OC)cc1 | 0.05 | 0.49 | -1.41 | 0.33 | 0.26 | 0.4 | 1.65 | 0.41 | 0.82 | -0.38
c1cc(-c2cnn3cc(-c4ccc(OCCN5CCCCC5)cc4)cnc23)ccn1 [Dorsomorphin 2HCl] | 6.96 | 9.81 | 12.6 | 3.18 | 1.22 | 0.81 | 8.76 | 0.18 | 1.04 | 1.17
Nc1ncc(-c2ccnc(Nc3ccncc3)n2)c(CC2CC2)n1 | 0.81 | 7.15 | 0.92 | 0.45 | 0.44 | 0.4 | 3.58 | 0.78 | 1.03 | -0.19
N#Cc1ccc2[nH]c(O)c(-c3ccc(CN4CCOCC4)cn3)c2c1 | 0.29 | 2.86 | 1.38 | 0.81 | 0.35 | 0.3 | -0.35 | 0.74 | 1.19 | 0.07
CNC(=O)c1ccc(C)c(-n2c(C)cc(OCc3ccc(F)cc3F)c(Br)c2=O)c1 | 0.7 | 0.4 | 0.62 | 0.4 | 0.44 | 0.56 | 0.1 | 0.38 | 0.59 | -0.01
O=C1NC(=O)[C@@H](c2cn3c4c(cccc24)CCC3)[C@@H]1c1c[nH]c2ccccc12 [Tivantinib (ARQ 197)] | 0.47 | 0.25 | -2.47 | 0.49 | 0.62 | 0.57 | 0.29 | 0.65 | 0.51 | 0.56
C=CC(=O)Nc1ccc2ncnc(Nc3ccc(OCc4cccc(F)c4)c(Cl)c3)c2c1 | 2.39 | 1.81 | 3.11 | 1.71 | 0.87 | 2.77 | 1.04 | 2.98 | 1.79 | -0.18
CCCCNc1ncc(-c2ccc(CN3CCOCC3)cn2)c(NC2CCC(O)CC2)n1 (stereo not given) | 4.09 | 9.44 | 8.95 | 0.2 | 0.7 | 0.43 | 9.08 | 0.1 | 0.37 | 0.71
COc1ccc([C@@H]2OC[C@H]3[C@@H]2CO[C@@H]3c2ccc(O[C@@H]3O[C@H](CO)[C@@H](O)[C@H](O)[C@H]3O)c(OC)c2)cc1OC [Forsythin] | -0.22 | -0.42 | -9.57 | 0.25 | -0.02 | 0.21 | -0.18 | 0.41 | 0.89 | 0.9
COC1(c2sc3c(N4CCOCC4)nc(-c4cnc(N)nc4)nc3c2C)COC1 | 0.27 | 5.18 | 1.1 | 0.27 | 0.59 | 1.45 | 3.12 | 0.17 | 0.85 | 0.65
